Measurements: PubChem BioAssay
A number with no mark means an inactive call. The rule behind the calls is not given here.

The compounds below were run on Aerobactin synthetase IucA (Klebsiella pneumoniae, hypervirulent) (assay: IucA enzyme inhibition, biochemical, LOPAC library, absorbance readout (AID 1346212;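 note: 100% = no compound wells and 0% = no enzyme wells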)). Conditions: IucA enzyme assay, absorbance (OD) readout; active compounds read low;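 tested at 8 µM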.
In the case of `CC[N+](CC)(CC)CC(=O)Nc1c(C)cccc1C`, the remaining activity was 113%. `CN1CCc2cc(Cl)c(O)cc2[C@@H](c2ccccc2)C1` was tested, and the remaining activity was 102%. Work on `CNCC[C@@H](Oc1ccc(C(F)(F)F)cc1)c1ccccc1` yielded a remaining activity of 105%. `N[C@H](C(=O)O)c1cc(O)cc(O)c1` gave a remaining activity of 108%. Compound `CN(CCOc1ccc(C[C@H](Nc2ccccc2C(=O)c2ccccc2)C(=O)O)cc1)c1ccccn1` has a remaining activity of 117%. `CNC(=O)[C@H]1O[C@@H](n2cnc3c(NCc4cccc(I)c4)ncnc32)[C@H](O)[C@@H]1O` gave a remaining activity of 114%. `OC[C@H]1O[C@@H](n2cnc3c(NCCc4ccccc4)ncnc32)[C@H](O)[C@@H]1O` showed a remaining activity of 92.7%. Work on `N[C@@H](Cc1ccc(F)cc1)C(=O)O` yielded a remaining activity of 95%. With `C=C/C(C)=C/[C@@]1(C)SC(=O)C(C)=C1O` the remaining activity was 123%. `COc1ccccc1N1CCN(CCCNc2c(C)c(=O)n(C)c(=O)n2C)CC1` gave a remaining activity of 96.4%. `OC(CN1CCC(Cc2ccc(F)cc2)CC1)c1ccc(Cl)cc1` (configuration not stated) gave a remaining activity of 99.6%. Compound `O=c1[nH]c(=O)c2nc3ccccc3nc2[nH]1` has a remaining activity of 114%. `C[C@@H]1C(=O)NC2=Nc3cccc(Cl)c3CN21` showed a remaining activity of 121%. `c1ccc(CN2CCC3(CCCc4ccccc43)CC2)cc1` was tested, and the remaining activity was 103%. For `COc1ccccc1N1CCN(CCCCN2C(=O)c3ccccc3C2=O)CC1`, the remaining activity was 113%. Work on `NCCCC(N)(C(=O)O)C(F)F` (configuration not stated) yielded a remaining activity of 121%. With `NC(=NCc1ccc(Cl)c(Cl)c1)NC(=O)c1nc(Cl)c(N)nc1N` the remaining activity was 105%.
